Among all 48,000 compounds or so, about 13,000 (27%) showed an effect of 50% or more. This is one part of the list.
Each molecule was assayed on Wolbachia pipientis (assay: Anti-Wolbachia Cell-Based Screen). Conditions: 5 µM.
Assay type: functional
Design: scale not given: in the data most compounds retested in dose-response had high values

Structure (SMILES)	Percent Effect [%]
CC(=O)c1cccc(OCCCC(=O)N(C)Cc2cccc(O)c2)c1	-0.5874
CSCCC1c2nc[nH]c2CCN1Cc1[nH]c2ccc(F)cc2c1C (centres undefined)	8.699
Cn1cc(-c2ncnc3c2CCN(CC2CCOC2)CC3)cn1.O=C(O)C(F)(F)F (centres undefined)	97.72
CCc1ncc(CN(C)C2CCN(C(C)C)CC2)cn1.O=C(O)CC(O)(CC(=O)O)C(=O)O	161.6
Cc1noc(C)c1CN1CCn2cc(CNC(=O)C3CCC3)nc2C1.O=C(O)C(F)(F)F	-7.774
CSc1ccc(C(=O)N2CC(=O)N(CC(C)(C)C)CC(O)C2)cc1 (centres undefined)	76.9
Cc1nnc(C2Cc3ccccc3CN2Cc2nc(C3CC3)no2)o1 (centres undefined)	-2.569
CN(Cc1ccc(F)cc1)C(=O)NCc1nnc2n1CCC2	105
COCCN1C[C@H]2CCN(C(=O)Nc3ccccc3C)CC[C@H]2S1(=O)=O	-14.97
O=S1(=O)CCCN1Cc1coc(-c2ccc(C(F)(F)F)cc2)n1	-8.069
CN1CCN(Cc2nnc(C3CCN(CC4CC4)CC3)n2C)CC1	-21.66
CC(C)n1c(C(=O)N2CCCC2)nc2c1CCN(c1ncccn1)C2	-6.562
CC(Nc1ccc(CN2CCCC2=O)cc1)C(=O)N(C)CCC#N (centres undefined)	4.456
O=C(c1nc2c(s1)CCCN2CC1CC1)N1CCOCC1	13.28
CNS(=O)(=O)CCn1cc(-c2ccc(OC)c(OC)c2)nn1	-29.27
Cc1cc(F)ccc1CN1CCCC(O)(CN2CCCC2)C1 (centres undefined)	20.34
Cc1cc2c(cc1C)OC(C(=O)NCCNC(=O)C1CCCC1)C2 (centres undefined)	-3.964
CC(NCCCc1cnn(C)c1)c1ccc(Br)s1 (centres undefined)	0.1879
CC(C)CS(=O)(=O)CCNC(=O)Nc1cccc2ncccc12	3.388
CN(C)CCOCC1CN(Cc2ccsc2)Cc2nnn(C)c21.O=C(O)C(F)(F)F.O=C(O)C(F)(F)F (centres undefined)	121.1
N[C@@H]1CC[C@@H](Nc2nccc(CCC(F)(F)F)n2)C1	-1.257
COCC(=O)N1CC[C@@H](OCC2CC2)[C@@H]1Cc1cccnc1.O=C(O)C(F)(F)F	1.513
O=C(NCc1ccc(-n2cncn2)nc1)c1cc(Cl)ccn1	100.5

Structure (SMILES)	Percent Effect [%]
Cn1ccnc1CN1C[C@@H](CN2CCCCCC2)[C@@H](CO)C1	-5.321
c1ccc(C(CNc2ncccn2)N2CCOCC2)nc1 (centres undefined)	-6.458
CCN(CC)S(=O)(=O)N1CCCC(c2nccn2Cc2cccnc2)C1 (centres undefined)	-1.362
CCCn1cc(C(=O)NC(CC(=O)O)c2ccccc2F)c(C)n1 (centres undefined)	-6.071
CC(C)N1CCC(NC(=O)NCCC(=O)NCc2ccccc2)C1 (centres undefined)	-0.958
O=C(NC1CCCC1)[C@H]1CC[C@@H]2[C@@H](CCN2c2ncc(F)cn2)O1.O=C(O)C(F)(F)F	6.364
COCCN(Cc1nc2c(cnn2C)c(=O)[nH]1)Cc1ccco1	0.2947
O=C(c1ccccc1)N1CC[C@H]2C[C@@H](c3nnc(C4CC4)o3)O[C@@H]2C1	70.82
c1cncc(CN2CCCCC2c2ccc(Nc3cnccn3)nc2)c1 (centres undefined)	73.84
O=C(C1CCOCC1)N1C[C@H]2CCC[C@@]2(COCc2ccccn2)C1	98.54
CCC(CC)NC(=O)NCc1ccnc(-n2ccnc2C)c1	-7.702
CC(C)CC(NC(=O)c1cc(C2CC2)n[nH]1)c1ncnn1C (centres undefined)	-18.23
Fc1ccc(OCCCNC2=NCCCN2)cc1.I	81.36
Cc1ccc2oc(=O)n(CCC(=O)N3CCN(C)C(=O)C3)c2c1	7.292
CCCN1CCCN(C(=O)c2ccc(Oc3cccnc3)cc2)CC1	1.766
Cc1cn(CC(=O)NCC(=O)NC2CC2)c2ccccc12	-10.11
CC(C)NC(=O)CN(C)C1CCN(c2cnc3ccccc3n2)CC1	-13.33
Cc1ccc(C)c(CN2CCCn3nc(CNS(C)(=O)=O)cc3C2)c1	-10.08
Cc1cc(C(=O)N2CCCC(c3nncn3C)C2)no1 (centres undefined)	92.93
CNC(=O)C1CCCCN1C(=O)CCn1cnc2sccc2c1=O (centres undefined)	2.602
Cc1cccc(C(C)CNC(=O)N2CCOCC3(CCOCC3)C2)c1 (centres undefined)	-15.26
CCN(CC)S(=O)(=O)c1ccc2c(c1)N(Cc1ccccn1)C(=O)CS2	124.5
CN(C)CC(=O)N1Cc2nc(C(=O)NCc3ccccc3)oc2C1	4.563

Structure (SMILES)	Percent Effect [%]
COc1ccc(C(N)c2cccc(S(C)(=O)=O)c2)cc1 (centres undefined)	4.589
O=C(c1ccc2ncsc2c1)N1CCC(C(=O)O)(n2cccn2)CC1	-48.02
Cc1nc(NCCc2ccc(Cl)cc2)cc(C(=O)N2CCCCC2)n1	24.03
CC(=O)N1CCC(N2CCOC[C@H]2c2nc(-c3cccnc3)c[nH]2)CC1	31.59
COCCN1CCC2(CC1)CC(OCC1CC1)c1ccc(C)cc12 (centres undefined)	-29.1
NC(=O)c1ccc(-n2ccnc2-c2cccc(O)c2)cc1N1CCCC1	-15.85
CO[C@H]1CCN(S(=O)(=O)c2cccs2)[C@H]1Cc1ccncc1	-16.22
CC(C(=O)N(Cc1ccc(F)cc1)CC(F)(F)F)S(C)(=O)=O (centres undefined)	19.96
Cn1cc(C(=O)Nc2ccc(CN3CCOCC3)cn2)cn1	-16.87
Cc1ccc(C(=O)N2CCCCC2c2[nH]ncc2S(C)(=O)=O)s1 (centres undefined)	77.94
CCN1CCN(c2ncnc3c2CCN(C(=O)C2CC2)C3)CC1	-21.72
Cc1cc(C)n(CC2CN(Cc3noc(C)n3)CCO2)n1 (centres undefined)	98.99
CC(C)C(=O)NCc1cc(Br)ccc1F	-9.372
O=C(O)c1c(Cl)ncn1-c1ccccc1	76.14
CC(C)n1cc(S(=O)(=O)NCCc2nnc3ccccn23)cn1	-12.48
O=C(Cn1nc(-c2ccc(F)cc2)oc1=O)NCC1CCCO1 (centres undefined)	-3.643
CCn1ncnc1CN1CCC(CNC(=O)c2ccccc2C#N)C1 (centres undefined)	115.7
CNC(=O)c1cc2c(nc1NCC1CC1)CCN(c1ccncn1)CC2.O=C(O)C(F)(F)F	-1.556
Cc1cnc(NC(=O)c2ccc(C3CCCN3CC(C)C)s2)s1 (centres undefined)	-4.424
Cn1ccc(-c2cc(C(=O)N3CCC(O)CC3)c3ccccn23)n1	101.1
CN(CCc1ccccn1)C(=O)c1ccccc1F	-16.13
O=C(O)C(F)(F)F.O=C(c1ccco1)N1CC2(CCNCC2)c2cc(Cl)ccc21	104.6
CC/N=c1\nc(NCC)nc2n1C(O)(Nc1cc(C)ccc1C)CS2 (centres undefined)	165.1
